# Test results: article PMC4552634, “A New Set of Chemical Starting Points with Plasmodium falciparum Transmission-Blocking Potential for Antimalarial Drug Discovery” (PLoS ONE, 2015)
# The campaign covered roughly 13,000 compounds. About 3,200 (25%) showed an effect of 50% or more. The list shows a part of the results.
# Tested on: P. falciparum stage V gametocytes
# Set-up: BacTiter-Glo ATP luminescence viability of purified stage V gametocytes in 384-well plates, per cent inhibition versus DMSO
# Details: 48 h, 5 µM; inhibitor
row,Structure (SMILES),% Inhibition
1,N=c1sc2ccccc2n1CC(O)c1ccc(Cl)c(Cl)c1 (stereo not drawn) [TCMDC-124031],27.67%
2,CC(C)(C)c1ccc(OCC(=O)NC2CCN(c3ccnc4cc(Cl)ccc34)C2)cc1 (stereo not drawn) [TCMDC-133670],64.95%
3,COCC(=O)Nc1nc2ccccc2[nH]1 [TCMDC-125535],-0.9845%
4,CCCCCCCN1CC[C@@H](CCCc2ccnc3ccc(OCCCCNC(N)=NO)cc23)[C@@H](CC)C1 [TCMDC-139839],107.7%
5,COc1ccc(CN2CCCN(Cc3cccc(C(=O)Nc4ccc(C)c(F)c4)c3)CC2)cc1 [TCMDC-135960],-17.45%
6,Cc1cc(OCc2ccncc2)cc2c1C(=O)CC(C)(C)O2 [TCMDC-131314],21.7%
7,CC(C)c1ccc(NC(=O)c2ccc(CN3CCCN(CC4CCCCC4)CC3)cc2)cc1 [TCMDC-136417],-19.72%
8,O=C1COC(c2ccccc2)(c2ccccc2)CN1CC1CCN(Cc2ccc(O)cc2Cl)C1 (stereo not drawn) [TCMDC-136338],44.26%
9,O=C(Nc1ccc(N2CCC(Nc3ccccn3)CC2)cc1)c1cnc(Cl)c(Cl)c1 [TCMDC-134629],28.05%
10,CC(Cc1ccc(NC(=O)[C@@H](C)NCCc2cccc(Cl)c2)cc1)NCCc1cccc(Cl)c1 (stereo partly drawn) [TCMDC-139831],101.6%
11,O=C(Nc1ccccc1)c1nn(CCCN2CCC(N3CCCC3)CC2)cc1-c1ccc(Cl)c(Cl)c1 [TCMDC-141727],76.09%
12,COc1cc(C2CCCCC2)c(OC)cc1CC1c2cc(O)c(Cl)cc2CCN1C (stereo not drawn) [TCMDC-137539],-5.034%
13,CN(Cc1ccc(C#N)cc1)C1CCN(c2cc(NC(=O)c3cccc(F)c3)ccn2)CC1 [TCMDC-134976],-19.78%
14,CN1CCCN(Cc2ccc(-c3ccc(NC(=O)c4ccc(Cl)cc4)cc3)cc2)CC1 [TCMDC-132585],-0.9433%
15,COc1ccc(Nc2nccc(NCC(O)c3ccc(C(F)(F)F)cc3)n2)cc1 (stereo not drawn) [TCMDC-136595],-79.42%
16,COc1ccc([N+](=O)[O-])cc1N(Cc1ccccc1-c1ccccc1)S(=O)(=O)c1ccc(C(F)(F)F)cc1 [TCMDC-141595],-1.284%
17,O=C1CC(C(=O)Nc2cccc(-c3cccc(-c4nc5ccccc5[nH]4)c3)c2)c2ccccc2N1 (stereo not drawn) [TCMDC-137096],26.75%
18,c1ccc2c(CNc3nc(NCC4CCCCC4)nc4nc[nH]c34)cccc2c1 [TCMDC-131860],-36.72%
19,CCOc1cc(C2C(C(=O)OC(C)C)=C(C)NC3=C2C(=O)CC(c2ccc(Cl)cc2)C3)ccc1OC(C)=O (stereo not drawn) [TCMDC-125628],-56.66%
20,COc1ccc(OC)c(-c2cccc(-c3cccc(NC(=O)c4ccc([N+](=O)[O-])o4)c3)n2)c1 [TCMDC-124799],113.4%
21,NC(N)=NCCCN(Cc1ccccc1)c1ccccc1 [TCMDC-131836],40.87%

row,Structure (SMILES),% Inhibition
1,Cc1cccc2[nH]c(-c3cccc(-c4cccc(NC(=O)Nc5ccccc5)c4)c3)nc12 [TCMDC-133152],-23.55%
2,O=C(Nc1ccc([N+](=O)[O-])cc1)Nc1nc2ccc(Cl)cc2s1 [TCMDC-123703],38.6%
3,COc1cc(NC(=O)/C=C/c2ccccc2OC(F)(F)F)cc(OCCN2CCCCC2)c1 [TCMDC-140931],-34.24%
4,COc1cc(Cc2cnc(N)nc2N)cc(OCCCN2C(=O)c3ccccc3C2=O)c1OC [TCMDC-137365],18.85%
5,Fc1ccc2nc(-c3ccc(-c4ccc(CN5CCCCC5)cc4)s3)[nH]c2c1 [TCMDC-133897],-55.88%
6,CCCCNC(=O)[C@H](CC1CCCCC1)NC(=O)c1ccc(O)c(-c2cccc(C(F)(F)F)c2)c1 [TCMDC-140812],31.87%
7,O=C(/C=C/c1ccc(Cl)c(Cl)c1)N1CCC(CN2CCC(c3nc4ccccc4n3CCCO)CC2)CC1 [TCMDC-140312],-4.21%
8,CN1CCCc2ccc(NC(=O)C=Cc3ccc(-c4ccc(F)cc4F)o3)cc2C1 [TCMDC-134124],39.53%
9,O=C(Nc1ccccc1)N(Cc1ccc(-c2cccc(CNC3CCCC3)c2)cc1)C1CCN(Cc2ccccc2)CC1 [TCMDC-140601],107.8%
10,OC1CCCN(Cc2ccc(-c3cccc(-c4nc5ccccc5[nH]4)c3)cc2)C1 (stereo not drawn) [TCMDC-133836],-1.76%
11,CC(C)c1ccc(NC(=O)NC2CCN(CCCCCN(C)C(=O)/C=C/c3ccc(Cl)c(Cl)c3)C2)cc1 (stereo not drawn) [TCMDC-139530],-5.21%
12,COc1ccc2nccc([C@@H](O)CN3CCC(NCc4ccc5c(c4)OCCO5)CC3)c2c1 [TCMDC-141123],9.641%
13,O=C(CN1CCCCC1)Nc1ccc(Nc2nccc(NCC(O)c3ccccc3)n2)cc1 (stereo not drawn) [TCMDC-136469],-6.593%
14,CC1(C)N=C(N)N=C(N)N1OCc1ccc2ccccc2c1 [TCMDC-125513],17.08%
15,c1ccc(Nc2nc(-c3ccccn3)cs2)nc1 [TCMDC-124275],108.4%
16,COc1cc2nc(-c3ccc(Br)cc3)cc(N)c2cc1OC [TCMDC-138933],106.9%
17,CN1CCN(Cc2cc3cc(NC(=O)/C=C/c4ccc(Cl)cc4)ccc3s2)CC1 [TCMDC-135631],-73.77%
18,COc1ccc2nccc([C@@H](O)CN3CCC(NCc4nc5ccccc5s4)CC3)c2c1 [TCMDC-140790],-20.83%
19,Clc1cc(Cl)c2cc(CN[C@H]3CCC[C@@H]3CNc3nc4ccccc4[nH]3)[nH]c2c1 [TCMDC-139878],63.13%
20,CC(C)(C)c1ccc(CN2CCC(NC(=O)c3ccc(-c4cccc(Cl)c4)s3)CC2)cc1 [TCMDC-134352],-48.88%
21,COC(=O)c1ccc(CC(C)NCC(O)c2cccc3ccccc23)cc1 (stereo not drawn) [TCMDC-131432],16.03%
